# High-throughput results from PubChem.
# Rab9 promoter act – Rab9 promoter activation; Huh7 Rab9 promoter-luciferase reporter, luminescence, 24 h; Potency, µM (top dose mostly 9.22 µM), for inactives: top-dose activation, negative = inhibition, actives largely listed as activators; hit rate 2.8% among 320,000; AID 485297; also: % of control where 0% means no effect; nearly all actives have a fitted effect of over 60% in size
#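 Cell-based reporter: Huh7 stable for Rab9 promoter-driven luciferase, plated in reduced-serum medium with 10% FBS at 1500 cells/well, compound-treated 24 h at 37 °C, luminescence read after 10 min reagent.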
# SMN2 splice enh – SMN2 splice variant enhancement | HEK293 SMN2-luciferase splicing reporter, luminescence, 30-36 h | Potency, µM (series often up to 46.1 µM), without a hit: at the top dose activity change, positive = activation, hits mostly activators | hit rate 2.8% among 210,000; also: % of control where 0% means no effect; nearly all actives have a fitted effect of over 55% in size
#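 HEK293 cells carry an SMN2 minigene-luciferase reporter in which exon 7 inclusion puts luciferase in frame. Cells were seeded at 2000 cells/well, attached for 10-12 hours, then exposed to compounds for 30-36 hours at 37C before ONE-Glo luminescence.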
# FLuc counter – firefly luciferase modulation, counter-screen for miR-21 project. purified FLuc, Km substrates, luminescence inhibition. Potency, µM (top dose mostly 57.5 µM), without a hit: at the highest dose activity change, negative = inhibition, most hits filed as inhibitors. hit rate 6.9% among 360,000;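 also: plate controls were vehicle for no effect and reference inhibitor for full effect; nearly all actives have a fitted effect of over 55% in size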
# Target sequence (P08659 whole entry, looked up): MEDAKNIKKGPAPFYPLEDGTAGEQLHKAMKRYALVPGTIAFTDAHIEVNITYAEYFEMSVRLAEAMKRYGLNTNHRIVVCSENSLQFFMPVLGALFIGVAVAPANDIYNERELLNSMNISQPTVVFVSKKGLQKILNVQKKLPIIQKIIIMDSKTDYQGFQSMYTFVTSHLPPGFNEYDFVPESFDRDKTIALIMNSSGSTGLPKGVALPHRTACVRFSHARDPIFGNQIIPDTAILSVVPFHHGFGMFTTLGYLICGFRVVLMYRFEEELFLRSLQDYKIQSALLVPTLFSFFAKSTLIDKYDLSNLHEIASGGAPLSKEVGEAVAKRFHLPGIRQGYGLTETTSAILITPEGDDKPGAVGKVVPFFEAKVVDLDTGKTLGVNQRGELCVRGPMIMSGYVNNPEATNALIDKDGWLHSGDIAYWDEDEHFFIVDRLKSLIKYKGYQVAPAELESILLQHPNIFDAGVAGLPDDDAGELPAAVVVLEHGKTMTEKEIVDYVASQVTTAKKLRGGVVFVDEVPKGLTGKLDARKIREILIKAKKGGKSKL
#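 Biochemical qHTS of compounds, final roughly 60 µM downward over six points, against 10 nM purified firefly luciferase using Km concentrations of substrates (10 uM D-luciferin, 10 uM ATP) in Tris acetate pH 7.5 buffer; luminescence output.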
# ELG1 genotox – genotoxicity induction in ELG1-luciferase HEK293T cells; HEK293T ELG1-luciferase reporter, luminescence, 16 h; Potency, µM (highest dose often 46 µM), without a hit: top-dose activity change, positive = activation, actives largely listed as activators; hit rate 1.3% among 330,000; also: % of control where 0% means no effect; nearly all actives have a fitted effect of over 60% in size
#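 Genotoxic stress is detected as increased luminescence from luciferase-tagged ELG1 in HEK293T cells, measured with ONE-Glo after a 16 hr treatment at 37 °C.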
# KinaseGlo FLuc – Kinase-Glo luciferase inhibition (counter-screen); Q27757; Kinase-Glo luciferase, ATP luminescence, 8 min; Potency, µM (titrated, usually from 38.3 µM), for the others: at the highest dose activity change, negative = inhibition, most hits filed as inhibitors; hit rate 0.28% among 200,000; also: % is scaled to controls: 0 for no effect and ±100 for the full control effect; nearly all actives have a fitted effect of over 60% in size
#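 Compounds were added to a substrate mix at pH 7.2 (50 mM imidazole, 10 uM ATP, within the enzyme's linear range), followed by Kinase-Glo detection reagent; luminescence was measured after 8 minutes at ambient temperature.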
# NPC1 prom act – NPC1 promoter activation. Huh7 NPC1 promoter luciferase reporter, 24 h. Potency, µM (titrated, usually from 9.22 µM), for the others: at the highest dose activation, hits mostly activators. hit rate 2.4% among 320,000. AID 485313; also: % of control where 0% means no effect; nearly all actives have a fitted effect of over 60% in size
#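 Stably transfected Huh7 (NPC1 promoter→luciferase), 1500 cells/well in Opti-MEM + 10% FBS, 2 h settle, then compound 24 h at 37 °C. Luminescence after 10 min with Amplite reagent.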
# * marks the source's active call; other numbers are inactive results; ? = inconclusive; / = not tested or not shown; [ ] = remark or other dose. A selection: hits, their analogues and other compounds. The true share with any hit is near 7.5%. Calls follow the shape of the dose curve; as a rule, active = well fitted curve in the direction sought with a large enough effect; inconclusive = small, poorly fitted or top-dose-only effect, or another doubt; inactive = no such curve, though single readings can be large; an effect the other way counts as inactive or inconclusive. Potency is read from the fitted curve at half-maximal effect.
SMILES,Rab9 promoter act,SMN2 splice enh,FLuc counter,ELG1 genotox,KinaseGlo FLuc,NPC1 prom act
CCOc1ccc(/C=N/NC(=O)c2cc3c(OC)cccc3[nH]2)cc1,-5%,/,?,6%,/,-5%
Cc1ccc2cc(CCNC(=O)c3ccco3)c(=O)[nH]c2c1C,1.4µM*,7.1µM*,4.3µM*,?,1%,3.5µM*
COc1ccc(OCc2cc(C(=O)NC3CCOC(C)(C)C3)no2)c2ccccc12 (centres undefined),3.5µM*,/,8.5µM*,?,/,2.8µM*
COc1cc(C(=O)NCCOc2ccc(Cl)cc2)ccc1OCc1c(C)noc1C,-4%,/,/,1%,/,-14%
CC(=O)Nc1nc2ccc(-c3nc4ccccc4o3)cc2s1,4.5µM*,5µM*,3.4µM*,?,2%,2.2µM*
Cc1ccc(C2=CSC3=NNC4(CCCCC4)NN23)cc1,4.5µM*,-17%,11µM*,15%,1%,-14%
COc1ccc(-c2cc(O)cc(O)c2)cc1,?,?,6.7µM*,6.5µM*,-4%,?
CN1C(=O)/C(=C/c2ccc(C(=O)Nc3ccc(O)cc3C(=O)O)cc2)SC1=S,2%,/,21µM*,0%,/,3%
COc1ccc(N2CCN(C(=O)Cn3cnc4sc(C)c(S(=O)(=O)N5CCCCC5)c4c3=O)CC2)cc1,/,4%,6%,/,/,/
CC(C)c1cc(C(=O)NCc2ccco2)no1,?,?,-14%,15µM*,-13%,13%
O=C(Nc1ccc2c(c1)OCCO2)c1ccc(CN2CCOCC2)cc1,3.5µM*,2%,11µM*,4%,3%,28%
COc1ccccc1C(=O)Nc1cccc(C(=O)c2ccccc2)c1,1%,/,17µM*,2%,/,-2%
Cc1ccc(-n2nc3c(n2)/C(=N/O)CC/C3=N\O)cc1,3.2µM*,13µM*,9.5µM*,?,13µM*,?
CCOc1ccc2nc(SCc3ccc(OC)cc3)sc2c1,8%,-21%,13µM*,1%,3%,6%
Cc1cc(Br)ccc1OCC(=O)NNC(=O)c1cnccn1,1%,-4%,17µM*,-4%,-1%,-1%
CN(c1ccccc1)S(=O)(=O)c1ccc(C(=O)Nc2ncccc2O)cc1,13%,/,-21%,0%,/,6%
COc1ccc(C(=O)NCC(=O)OCC(=O)Nc2cccc(S(=O)(=O)N3CCCC3)c2)cc1,-9%,/,12µM*,-1%,/,-3%
O=S(=O)(NCc1nc2cccnc2n1Cc1ccc(F)cc1)c1ccc(Cl)s1,/,/,-8%,/,/,/
Cc1ccc(C2=NNC(C(O)C(O)C(O)C(O)CO)S2)cc1 (centres undefined),12%,-29%,21µM*,?,0%,2%
COC(=O)c1cc(Cl)c(NC(=O)/C=C/c2ccc(OC)cc2)cc1OC,3%,4%,4%,8%,-1%,-8%
Cc1ccc(C)c(N2CCN(C(=O)CCc3nc(-c4ccc(F)cc4)no3)CC2)c1,/,/,/,-1%,/,/
COC(=O)CC(=O)CSc1nc2cc(C(=O)NC(C)C)ccc2c(=O)n1CCc1ccccc1,/,/,-2%,/,/,/
CC1=NN(c2ccccc2)C(=O)/C1=C/c1ccc(Cl)cc1,0%,/,?,-6%,/,0%
Cc1ccc(CNC(=O)c2ccc(OCC(C)C)cc2)n1C,6%,/,-5%,2%,/,-1%
Cc1ccc(C(=O)Nc2nccs2)cc1,2.2µM*,10µM*,8.5µM*,?,-15%,2.8µM*
SMILES,Rab9 promoter act,SMN2 splice enh,FLuc counter,ELG1 genotox,KinaseGlo FLuc,NPC1 prom act
Cc1ccc(NC(=O)c2ccc(-c3cccc(Cl)c3C)o2)cc1,/,-19%,7.6µM*,/,/,/
CC(C)CCNC(=O)c1cn(C)c2ccc(S(=O)(=O)N3CCOCC3)cc2c1=O,/,-1%,-6%,/,/,/
Cc1ccccc1N=Cc1cccc(O)c1O,-4%,29%,?,0%,2%,-8%
CCOc1ccc(NC(=O)Cn2cc(C(=O)c3ccc(CC)cc3)c(=O)c3cc(C)ccc32)cc1,/,1%,-5%,/,/,/
Cc1ccc(CNC(=O)c2oc3ccc(S(=O)(=O)N4CCOCC4)cc3c2C)cc1,-1%,5.6µM*,3%,-20%,-4%,0%
COc1ccc2oc(-c3ccc(C)c(NC(=O)COc4cc(C)cc(C)c4)c3)nc2c1,/,1%,-1%,/,/,/
CC(=O)c1c(C)n(-c2cccc(Cl)c2)c2ccc(OC(=O)c3ccccc3)cc12,/,18%,5%,/,/,/
CC(=O)Nc1ccc(OC(=O)CC2SC(=O)NC2=O)cc1 (centres undefined),-1%,4%,-4%,1%,1%,1%
CCCCNC(=O)N(C)c1nc2ccccc2s1,1.8µM*,/,13µM*,?,-6%,?
CCOc1c2ccc(C(=O)NCc3ccc(C)cc3)cc2nn1CC,-5%,13µM*,0%,0%,3%,-2%
Brc1ccc2nc(-c3cccs3)c(NCC3CCCO3)n2c1 (centres undefined),27%,/,12µM*,-8%,-7%,?
Cc1ccc(CCNC(=O)C2CCC(=O)N(Cc3ccccc3F)C2)o1 (centres undefined),?,/,?,18µM*,/,?
O=C(NC(=S)Nc1nc2ccccc2s1)c1cccs1,3.5µM*,2µM*,1.1µM*,?,0%,?
COc1ccc(Nc2nc(N)nc(CSC(=S)N3CCOCC3)n2)cc1,?,?,?,?,-1%,?
COc1ccc(-c2nc3cnc(OC)nc3n(Cc3cccc(OC)c3)c2=O)cc1,/,8%,/,/,-6%,/
CC(=O)c1ccc(N=Nc2c(C)[nH]n(-c3ccccc3)c2=O)cc1,13%,/,-15%,-2%,/,16%
Cc1cccc(NC(=S)NNC(=O)c2csc(C(C)C)c2)c1,1.8µM*,11µM*,5.4µM*,13%,1%,2.5µM*
COc1ccc(/C=N/NC(=O)c2cnccn2)cc1O,-3%,13%,12µM*,?,-13%,3%
OC(COc1ccc2ccccc2c1Cl)CN1CCOCC1 (centres undefined),?,?,17µM*,?,11%,?
CCCC(=O)Nc1ccc(-c2nc3cc(C)c(C)cc3o2)c(O)c1,2µM*,35µM*,1%,?,-1%,?
N#Cc1c(N)n(-c2cccc(O)c2)c2nc3ccccc3nc12,-9%,/,-2%,0%,/,3%
CCOC(=O)Cn1cc(Cl)cc(C(=O)Nc2ccccc2)c1=O,-2%[1.84 µM],/,17µM*,5%,/,-4%
COc1cccc(-c2nn(C)c3sc(C(=O)NCc4ccc(OC)cc4OC)cc23)c1,/,-15%,-9%,/,/,/
